Pol eta inh: blocks human DNA polymerase eta activity; recombinant Pol eta, fluorescent DNA replication assay; Potency, µM (series often up to 114 µM), inactives show at the top dose activity change, negative = inhibition, hits mostly inhibitors; 390,000 compounds, 1.2% hits; AID 588591; further: potency means the concentration at half of the fitted maximal effect; on the % scale 0 is the no-effect control and ±100 the full control effect
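Pol eta at 10 nM preincubated with compounds 15 min at room temperature; reaction started with fluorescent substrate (50 nM final) and read kinetically at 0 and 10 min.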
WRN helicase inh: blocks human WRN helicase; Q14191; WRN helicase unwinding, fluorescent forked duplex, kinetic; Potency, µM (top dose mostly 114 µM), for inactives: at the top dose activity change, negative = inhibition, most hits filed as inhibitors; 360,000 compounds, 0.46% hits; AID 651768; further: potency means the concentration at half of the fitted maximal effect; on the % scale 0 is the no-effect control and ±100 the full control effect; nearly all actives have a fitted effect of over 55% in size
Target sequence (Q14191 whole entry, looked up): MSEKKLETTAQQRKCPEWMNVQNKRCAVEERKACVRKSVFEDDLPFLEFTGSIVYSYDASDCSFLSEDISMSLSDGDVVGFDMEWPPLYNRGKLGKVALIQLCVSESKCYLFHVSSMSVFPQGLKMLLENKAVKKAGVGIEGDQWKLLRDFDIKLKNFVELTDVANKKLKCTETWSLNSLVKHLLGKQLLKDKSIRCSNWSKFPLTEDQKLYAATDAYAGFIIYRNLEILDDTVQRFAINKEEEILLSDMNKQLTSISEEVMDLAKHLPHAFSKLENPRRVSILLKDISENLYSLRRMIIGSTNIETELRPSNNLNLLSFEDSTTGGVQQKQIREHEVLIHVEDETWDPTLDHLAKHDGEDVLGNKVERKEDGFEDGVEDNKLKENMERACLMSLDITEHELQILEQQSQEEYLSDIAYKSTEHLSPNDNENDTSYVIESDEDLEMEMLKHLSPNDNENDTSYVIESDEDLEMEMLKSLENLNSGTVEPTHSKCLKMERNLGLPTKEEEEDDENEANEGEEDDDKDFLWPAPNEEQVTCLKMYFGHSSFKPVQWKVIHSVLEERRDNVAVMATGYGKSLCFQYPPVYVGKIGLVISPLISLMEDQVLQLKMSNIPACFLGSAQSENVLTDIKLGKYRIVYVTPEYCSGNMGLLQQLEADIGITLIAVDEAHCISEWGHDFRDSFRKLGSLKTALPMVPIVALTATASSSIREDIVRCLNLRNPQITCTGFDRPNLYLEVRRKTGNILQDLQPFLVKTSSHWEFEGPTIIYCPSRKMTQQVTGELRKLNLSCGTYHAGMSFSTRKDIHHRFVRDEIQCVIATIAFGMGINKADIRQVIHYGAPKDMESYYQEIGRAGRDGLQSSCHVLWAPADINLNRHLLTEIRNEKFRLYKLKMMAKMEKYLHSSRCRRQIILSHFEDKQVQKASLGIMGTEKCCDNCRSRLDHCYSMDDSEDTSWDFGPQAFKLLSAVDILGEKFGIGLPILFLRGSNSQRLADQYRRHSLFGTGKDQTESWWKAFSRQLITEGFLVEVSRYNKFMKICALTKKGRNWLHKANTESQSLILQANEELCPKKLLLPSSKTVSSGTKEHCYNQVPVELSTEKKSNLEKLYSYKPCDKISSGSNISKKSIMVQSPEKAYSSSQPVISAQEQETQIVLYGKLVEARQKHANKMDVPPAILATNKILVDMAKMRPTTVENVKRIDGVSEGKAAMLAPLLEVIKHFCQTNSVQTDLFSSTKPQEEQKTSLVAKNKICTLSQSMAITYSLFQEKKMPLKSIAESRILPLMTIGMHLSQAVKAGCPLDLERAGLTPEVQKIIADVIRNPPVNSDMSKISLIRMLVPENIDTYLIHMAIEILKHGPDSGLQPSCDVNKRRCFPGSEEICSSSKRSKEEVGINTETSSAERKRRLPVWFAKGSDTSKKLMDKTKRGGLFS
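Primary qHTS, 1536-well format. 20 nM WRN + compound, 15 min RT; start with 100 nM forked fluorophore/quencher duplex, 2 mM ATP (final); kinetic read ex 525/em 598 nm.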
POLK inh: inhibitors of human DNA polymerase kappa | Q9UBT6 | Potency, µM (doses to about 107 µM), for inactives: at the top dose activity, negative = inhibition, actives largely listed as inhibitors | purified Pol kappa, fluorescent DNA synthesis assay, 10 min | 400,000 compounds, 0.53% hits; further: potency means the concentration at half of the fitted maximal effect; on the % scale 0 is the no-effect control and ±100 the full control effect
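Here, compound and 10 nM enzyme are combined for 15 min at room temperature; adding 50 nM substrate (final) starts DNA synthesis, tracked by fluorescence at 0 and 10 min against buffer-only wells.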
Pol beta inh: blocks human DNA polymerase beta activity | P06746 | Pol beta primer extension/strand displacement, fluorescence kinetic | Potency, µM (series often up to 114 µM), for the others: top-dose activity change, negative = inhibition, actives largely listed as inhibitors | 340,000 compounds, 1.3% hits; further: potency means the concentration at half of the fitted maximal effect; on the % scale 0 is the no-effect control and ±100 the full control effect
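Pol beta (10 nM) and compounds were preincubated 15 min at room temperature, then 50 nM substrate (final) started primer extension/strand displacement. Reads were taken at 0 and 10 min; concentration-response data were fitted to a four-parameter Hill equation.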
Pol iota inh: blocks human DNA polymerase iota activity. Q9UNA4. Pol iota fluorescent replication assay, 10 min. Potency, µM (highest dose often 115 µM), inactives show at the top dose activity, negative = inhibition, usual class: inhibitors. 390,000 compounds, 1% hits; further: potency means the concentration at half of the fitted maximal effect
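Pol iota at 10 nM preincubated 15 min with compounds at room temperature; reaction started with fluorescent substrate, 50 nM final. Fluorescence read kinetically at 0 and 10 min; buffer-only wells as negative control.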
PI5P4Ka inh: inhibitors of human PI5P4K alpha; P48426; PI5P4Kalpha enzyme, ADP-Glo luminescence, 60 min; active compounds read low; max response, %; 330,000 compounds, 1.2% hits; active means max response of -50% or lower; inconclusive means between -30% and -50%; inactive means -30% or higher; further: value at the top dose of about 77 µM; on the % scale 0 is the no-effect control and ±100 the full control effect
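Quantitative HTS of the MLSMR library against PI5P4Kalpha with substrate. ATP added last at 5 microM final; room temperature, 60 minutes. Remaining ATP depleted, ADP converted and read as luminescence.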
Numbers without * were called inactive; ? = inconclusive; / = no result shown; ! = repeats disagree; [ ] = another dose, or the depositor's remark. A selection: hits, their analogues and other compounds. The true share with any hit is near 2.8%. Unless noted, the call rests on the fitted dose curve; in most records, active means well fitted curve in the direction sought with a large enough effect; inconclusive means small, poorly fitted or top-dose-only effect, or another doubt; inactive means no such curve, though single readings can be large; an effect the other way counts as inactive or inconclusive.

SMILES	Pol eta inh	WRN helicase inh	POLK inh	Pol beta inh	Pol iota inh	PI5P4Ka inh
COc1ccc(CN2C(=NC(=O)C3CC3)SC3CS(=O)(=O)CC32)cc1OC (centres undefined)	-14%	6%	10%	2%	-16%	4
O=C(N/N=C/c1cccc(OC2CSC2)c1)c1ccccc1O	?	?	-31%	45µM*	?	-19
CCOC(=O)C1CCCN(CCC(=O)Nc2ccc(OC)cc2OC)C1 (centres undefined)	-7%	/	0%	1%	1%	/
COc1cccc(CNC(=O)CSc2nc(=O)[nH]c3c2CCCC3)c1	-4%	/	-2%[60.1 µM]	0%	35%	/
CCOc1ccccc1N1CCN(S(=O)(=O)c2ccc3c4c(cccc24)C(=O)N3)CC1	79µM*	?	45µM*	?	14µM*	?
CSS(=O)(=O)c1cccc2cccnc12	-1%	0%	-3%	9%	26%	-91*
Cc1ccc(C)c(Nc2nn3c(=O)c4cc5c(cc4nc3s2)OCO5)c1	?	/	-8%	12%	-8%	/
N#CC(=Cc1ccc(-c2ccccc2)cc1)C(=O)c1ccccc1	/	-15%[57.1 µM]	/	/	/	-1
O=C(Nc1ccc(F)cc1)C(CCc1ccccc1)N1CCN(c2ccncc2)CC1 (centres undefined)	/	0%	/	/	/	1
C#CCOCCOCCOCCNc1nc(N2CCN(C(=O)[C@H]([C@@H](C)CC)n3cc([C@@H](N)CC(C)C)nn3)CC2)nc(N2CCN(C(=O)[C@H](CCCCN)n3cc([C@@H](N)CC(C)C)nn3)CC2)n1	-8%	-1%	-18%	44%	14µM*	29
O=C1OC(c2ccco2)=N/C1=C\c1ccc(-c2cccc(C(F)(F)F)c2)o1	79µM*	?	-29%	-1%	2%	-8
COC(=O)c1ccccc1NC(=O)CSc1nc(O)c(-c2ccccc2)c(=O)[nH]1	?	-2%[11.6 µM]	-19%	?	84%	-11
O=C(Nc1nc2nc(-c3ccccc3)cc(=O)n2[nH]1)c1ccc(Cl)cc1	-9%	/	-18%	22µM*	-16%	/
Cc1ccc2cc(C3CC(c4ccco4)=NN3C(=O)CCCC(=O)O)c(Cl)nc2c1 (centres undefined)	-5%	5%	6%	-4%	3%	0
COc1ccc(C(=O)CCc2ccccc2)c(O)c1	-11%	-2%	0%	/	66%	11
C#CCOCCOCCOCCNc1nc(N2CCN(C(=O)CCCCCCCCCCNC(=O)[C@H](CCCCN)n3cc(CCCC(=O)O)nn3)CC2)nc(N2CCN(C(=O)CCCCCCCCCCNC(=O)[C@H](CCCCN)n3cc(CCCC(=O)O)nn3)CC2)n1	-19%	1%	-7%	/	?	-56*
CC(NC(=O)OCc1ccccc1)C(=O)Oc1cc2oc(=O)cc(-c3ccccc3)c2cc1Cl (centres undefined)	-9%	-34%[57.1 µM]	-6%	36%	-16%	-62*
Oc1ccc(-c2csc(-c3ccccc3)n2)cc1O	-20%	?	-33%	7.9µM*	71µM*	/
COc1ccc2c(c1)c1ccc3c(c1n2C)C(=O)C=CC3=O	-4%	-16%	3%	19%	18µM*	-74*
Cc1cccc(C)c1Nc1n[nH]c(=S)s1	-11%	-6%	/	/	/	-73*
O=C(NCc1ccco1)c1ccc2c(c1)N(Cc1cccc(Cl)c1)C(=O)c1ccccc1S2=O (centres undefined)	-7%	/	-17%[60.1 µM]	-6%	1%	/
COc1cc2c(cc1OC)C1O[C@](c3ccsc3)(C2)Oc2cc(-c3ccccc3)oc(=O)c21	/	/	/	13µM*	/	/
Cc1ccc(/C=C/C(=O)O)cc1S(=O)(=O)N1CCCCC1	-2%	-12%	12%	2%	21%	-7
NCCNCCN	/	/	1.1µM*	/	/	/
CN(C)c1ccc(/C=C(\C#N)C(=O)OCC(=O)N(C)C2CCS(=O)(=O)C2)cc1 (centres undefined)	13%	10%	0%	/	16%	2
SMILES	Pol eta inh	WRN helicase inh	POLK inh	Pol beta inh	Pol iota inh	PI5P4Ka inh
COC(=O)CSC1=C(C#N)C(c2ccc(C)o2)CC(=O)N1 (centres undefined)	-2%	-2%	-5%	2%	-10%	2
CC(C)OC(=O)c1ccc(NCc2cc(O)ccc2O)cc1	-24%	-11%	-19%	/	-2%	-16
COc1cc(NC(=O)CC2C(=O)N(c3cccc(C)c3)C(=O)N2Cc2ccco2)cc(OC)c1 (centres undefined)	-17%	/	-19%	13%	13%	/
Cc1ccc2nc(/C=C/c3ccc(N(C)C)cc3)ccc2c1	/	/	7%	/	64%	/
O=C1/C(=C/c2ccccc2Cl)SC(=S)N1CCC(=O)N1CCCCC1CCO (centres undefined)	-12%	-6%[11.6 µM]	?	1%	25µM*	0
S=c1[nH]nc(-c2cccnc2)n1/N=C/C=C/c1ccco1	?	?	-36%	13µM*	?	-21
O=C(N/N=C/c1cccc(O)c1)c1ccc(NC(=O)C2CCCCC2)cc1	5%	-16%	-15%	32µM*	?	1
CCc1nnc(NS(=O)(=O)c2ccc(Nc3ccc([N+](=O)[O-])c4nonc34)cc2)s1	?	?	-8%	-4%	42%	-57*
CCc1c(C)[nH]n(-c2ccc(Oc3ccccc3)c(S(=O)(=O)O)c2)c1=O	11µM*	?	35µM*	25µM*	18µM*	-18
Cc1cn2c(N)c(/C=C3\C=Nc4ccccc43)c(=O)nc2s1	-4%	5%	-7%	-4%	?	-13
O=C1c2ccccc2C(=O)N1c1ccccn1	/	/	7%	/	25%	/
COc1ccccc1-c1nc2s/c(=C\c3cccs3)c(=O)n2n1	-6%	?	-13%	?	?	-10
CC(=O)NC1=NC(=O)/C(=C/c2cn(C(C)=O)nc2-c2ccccc2)S1	?	-14%[11.6 µM]	-21%	-13%	22µM*	-87*
NC(=O)c1ccc([N+](=O)[O-])cc1SCc1ccccc1	?	-30%	?	40µM*	?	?
CN(CC(=O)Nc1cccc(F)c1)C(=O)c1ccc(OCc2cn3ccccc3n2)cc1	-17%	-5%[11.6 µM]	-29%	/	45µM*	-6
Cc1cccc(-c2onc3ccc(C(=O)/C=C/N(C)C)cc23)c1	-23%	-19%	11%	-15%	-26%	-68*
O=C(Oc1ccc(F)c(F)c1)c1ccc2c(=O)n3c(nc2c1)CCC3	-19%	-2%	-6%	/	44%	-14
C#CCOCCOCCOCCNc1nc(N2CCN(C(=O)CCCCCCCCCCNC(=O)[C@H](CCC(=O)O)n3cc(CCCCCN)nn3)CC2)nc(N2CCN(C(=O)CCCCCCCCCCNC(=O)[C@@H]([C@H](C)O)n3cc(C)nn3)CC2)n1	-13%	4%	-2%	/	?	-22
C/C(=N\NC(=O)c1cc2ccccc2cc1O)c1ccc2c(c1)OCO2	0%	-39%	?	?	?	-67*
COc1ccc(CCN(C)C(=O)COC(=O)/C=C/c2ccc(C)o2)cc1OC	?	-15%	?	/	50µM*	5
Cc1nc(-c2ccc(Cl)cc2)oc1COC(C)(C)C(=O)O	/	/	0%[19.4 µM]	/	/	/
c1nc(SSc2ncnc3nc[nH]c23)c2[nH]cnc2n1	-11%	40µM*	-5%	/	?	-80*
